From the supplement of paper PMC6555819

Columns and labels:
Experiment in all cases: PBM binding z-score (relative to random genomic background probes); higher = stronger binding; sequences stand for … in GC…GCGATTGACAGCGTAGAATGAAGG
[1] = test system: FXR:RXRa (NR concentration 270 nM, RXRa partner concentration 90 nM)
How it was run: (§1)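 Binding buffer was PBS pH 7.4 with 2% milk, 0.02% Triton X-100, 1 mM DTT, 0.2 mg/mL BSA and 0.4 mg/ml salmon testes DNA. In it, ligand-free nuclear receptor dimers were incubated 1 h on custom Agilent 4×180K protein-binding microarrays carrying double-stranded probes. Antibodies against each partner (one per run) detected binding, and z-scores were calculated against random background probes after regression normalization of scanned fluorescence.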

[2] = test system: LXRa:RXRa (NR concentration 270 nM, RXRa partner concentration 90 nM)
How it was run: as §1

[3] = test system: LXRa homodimer (NR concentration 270 nM)
How it was run: as §1

[4] = test system: LXRb:RXRa (NR concentration 270 nM, RXRa partner concentration 90 nM)
How it was run: as §1

[5] = test system: LXRb homodimer (NR concentration 270 nM)
How it was run: as §1

[6] = test system: PPARa:RXRa (NR concentration 270 nM, RXRa partner concentration 90 nM)
How it was run: as §1

[7] = test system: PPARg:RXRa (NR concentration 180 nM, RXRa partner concentration 90 nM)
How it was run: as §1

[8] = test system: PPARg:RXRa 270nM:90nM, anti-RXR (NR concentration 270 nM, RXRa partner concentration 90 nM)
How it was run: as §1

[9] = test system: PPARg:RXRa 30nM:10nM, anti-RXR (NR concentration 30 nM, RXRa partner concentration 10 nM)
How it was run: as §1

[10] = test system: PPARg:RXRa 90nM:30nM, anti-RXR (NR concentration 90 nM, RXRa partner concentration 30 nM)
How it was run: as §1

Sequence	PBM binding z-score [1]	PBM binding z-score [2]	PBM binding z-score [3]	PBM binding z-score [4]	PBM binding z-score [5]	PBM binding z-score [6]	PBM binding z-score [7]	PBM binding z-score [8]	PBM binding z-score [9]	PBM binding z-score [10]
CATTACGGGTCAAGGTTATAGCACGGGTGGTACG	5.89	5.21	1.53	3.61	1.18	5.27	5.67	5.45	2.22	4.39
CCTCGGAGGACAGAAGGTCTGAGCTGTCCGCTTT	-0.434	-0.47	-0.775	-1.15	-1.31	-0.68	-0.853	-0.655	-1.15	-1.14
CTACCAAGGTGACCAAGGTCGTTGATTACTATTC	0.954	0.863	0.0331	1.37	-0.415	1.82	0.763	0.769	-0.239	0.452
CTCGAAAGGACGGTTGAGGTGAGTATACGGATAA	0.507	-0.351	-0.439	-0.303	-0.832	0.0414	0.232	-0.0748	0.0534	-0.244
CTACCAAGGTGAACAAGGTCGTTCATTACTATTC	2.27	3.01	1.12	2.9	0.239	3.12	1.29	1.56	0.212	0.958
CGTCAAAGTTCAACTAAGGTAACCTAAAGCACGC	7.07	6.1	4.45	4.4	2.21	5.35	5.27	5.95	2.33	4.85
AGTCAAAGTTCACTAGGTACCGTAAGATTCAGCT	4.67	5.23	3.18	3.05	0.945	4.23	5.85	6.01	2.8	5.22
CCTACTGTGCCACGAAAGGTCATTGATTCAGTGA	3.98	5.43	5.47	4.73	1.31	4.62	3.72	4.36	2	3.59
TCATATAGGTAAATGCTAGATGAAAGTCCGATCT	0.267	0.34	-0.249	0.68	-0.163	1.06	1.06	1.99	3.6	2.79
CGTCCAAGGTCATAGGAGGACAGTGAAGACAGAT	7.15	6.2	1.35	4.45	0.52	5.39	4.71	4.97	1.81	3.56
CAAACTAGGTCACGAAAGGTCAAACTCGAATGAC	7.61	8.32	8.55	7.66	3.3	6.75	10.5	8.69	6.95	8.93
ACTTACGGGTCACCGAGGTTATAGCACGCGTATA	7.33	5.59	1.1	4.77	0.402	6.19	7.11	6.57	3.18	5.44
GCTGCTAGGTCAGGTTGGTCAGCAAACGGGTACG	1.13	0.793	-0.389	0.519	-0.114	1.52	0.5	0.829	-0.344	0.0879
ATCTCTAGGTAACCAAGTTCAGTGAGTGCCGAAC	0.417	0.863	0.949	0.855	0.746	1.04	0.34	0.67	-0.0594	0.338
TCTAGCAGGCCAGAGGGCCACTCAAGAGGTACGG	-0.266	-0.338	-0.799	-0.58	-1.64	0.104	0.795	1.97	1.77	1.71
CCTAGTTGGTTAAGGTCACACACGCTATAGGTAC	4.71	4.56	2.6	4.3	1.42	4.33	2.68	3.2	1.24	2.39
TAACCTAGGTCATTCAGGGGCCAGTATAGAAAGC	5.52	5.3	3.1	3.98	2.09	4.46	3.45	4.12	1.61	3.03
CGTCCAAGGTCTTAGGAGGTCAGTGAAGACAGAT	1.69	3.12	0.984	2.03	-0.404	2.28	0.427	1.06	0.0477	0.43
TCTAGCAGGCCAGAGGGTCAGTCAAGAGGTACGG	0.425	0.152	-0.884	0.413	-1.51	1.35	0.768	1.81	1.49	1.68
AGAATGTGGTTAAGATCAGGGAAACAGAATACAT	0.33	-0.14	0.153	0.27	0.174	0.172	0.496	0.291	0.299	-0.247
ATCGAAAGGTCGAGGGGAGTATAGAGAAAGGGAA	4.46	3.49	0.308	2.92	1.64	4.58	2.97	3.17	1.13	2.36
ACTAGCAGGCCAAGTTTGGGTCACTCTAACAAAG	0.184	-0.0297	-0.399	0.217	-0.928	1.03	-0.172	0.0985	-0.547	-0.605
TCTCGGAGGACACGAAAGGTCAGAGCACGACATC	2.91	3.73	3.12	3.29	0.0344	3.63	1.64	2.76	2.25	2.42
CGAACTAGGTCATTGACAGGACTGTGAATAGTAA	4.46	2.5	0.131	1.81	0.103	4.71	7.38	6.1	4.05	5.52
TCTCGGAGGACACGAAAGGTCATAGCTCGACATC	4.39	5.36	5.67	4.45	0.51	4.49	2.19	3.86	3.01	3.37

Sequence	PBM binding z-score [1]	PBM binding z-score [2]	PBM binding z-score [3]	PBM binding z-score [4]	PBM binding z-score [5]	PBM binding z-score [6]	PBM binding z-score [7]	PBM binding z-score [8]	PBM binding z-score [9]	PBM binding z-score [10]
CAAACTAGGTCACCGGAAGGTCAAGGTCCGCATG	5.96	5.56	3.66	4.58	0.998	5.83	9.82	7.78	5.66	8.09
TCATATAGGTAAAGGTGGAAGTCGAACGATATGA	0.695	0.507	0.313	0.415	0.0945	1.93	2.54	3.54	4.18	3.93
GGTATTAGTTGAAAGGGCAACCGAATGATTCTCG	1.14	1.49	1.06	1.41	0.907	2.66	3.26	5.07	3.13	4.79
CAAACTAGGGCACGAAAGGTCAAAGTCGAATGAC	5.64	6.93	6.08	5.54	1.5	6.49	8.39	7.22	5.17	7.03
CCTGCTAGCTCATGGTCAGCTAATCTACAGTATG	-0.461	-0.418	-0.46	-0.626	-0.239	-0.737	-0.225	-0.822	-0.885	-0.895
ATCGAAAGGTCGATGGTGAGTATACCCACCCGAA	3.01	2.38	-0.15	1.83	0.391	3.29	1.48	1.85	0.714	1.02
ACTGACAGGTGATGAAGGTAACTCAGGCTATCAT	-0.15	-0.398	-0.445	-0.455	-0.408	-0.0489	0.472	0.0848	0.0417	0.219
GGAACGAGGGCGAGTTGATAGCAGAGTTTGATGG	-0.328	-0.505	-0.54	-0.523	-0.787	-0.0875	0.373	-0.24	-0.495	-0.42
CCGACTGGGGCTAGGTTACCATAACGCACAGCCA	-0.553	-0.225	-0.483	-0.184	-0.938	-0.107	0.784	0.0405	-0.564	-0.369
AGGCAAAGTTCACTAGGTAACGTAAGATTCAGCT	5.31	5.15	2.57	3.12	0.881	4.61	6.33	6.04	2.78	5.21
TAGCCTAGGTCATGGGCCAGTCTACCACGCGAAC	4.36	3.2	0.0919	2.04	-0.312	4	3.34	3.49	0.699	2.48
CGAACTAGGTCAAGTACAGTGAATCTCCGCACGC	4.5	2.83	0.474	2.32	0.607	4.85	7.57	6.29	4.41	5.92
CTCGAAAGGACGTGCTCAGGTGAGTATACCAAAC	0.0322	-0.223	-0.388	-0.196	-0.277	-0.124	0.136	-0.268	-0.294	-0.148
GGAACGAGGGCATTCCAGTTGATAGCATGGCGAT	1.15	1.43	-0.298	0.454	-0.264	1.42	0.909	0.848	-0.214	0.301
GCTAGTAGGCCATTTGGGTCACTCAATGACGGGC	-0.0419	-0.00892	-0.666	-0.044	-0.894	1.98	2.27	2.41	0.459	1.79
CCTAGCAGGGCAATCTGGGTCACTCAAGGCTTGA	0.679	2.4	-0.398	0.85	-0.611	2.99	2.72	2.62	0.319	1.75
GCCAGCAGGCCATTTGGGTCACTCAATGACGGGC	0.0652	-0.0507	-0.664	-0.289	-1.29	1.02	0.451	0.16	-0.483	-0.357
GTTACAGGGTCAGCTAGAGGCCAGAGTATGGAAA	4.39	3.18	-0.168	2.39	0.166	4.41	3.35	3.64	0.837	2.63
TCATATAGGTAAATGTTAGGTGAAAGTCCGATCT	1.64	1.44	0.543	1.22	0.304	1.64	1.04	2.53	4.07	3.22
CGTCCAAGGGCAGAGAGGTCAGTGAATGCCGAGT	1.75	1.84	0.628	1.59	-0.506	2.5	0.642	1.19	-0.361	0.293
GCAGACAGGTGAAACGCAGGTAATTCAGGGTGGC	-0.0187	-0.113	-0.552	-0.337	-1.33	0.845	0.419	-0.127	-0.526	-0.551
GCTATTAGTTCAAAGGGCAACCGAATGATTCTCG	2.78	2.89	0.929	2.17	0.2	3.79	4.51	5.96	5.32	6.42
CGTCCAAGGACAAAGGTCAGTGAAGAGATGACGG	3.18	3.25	1	2.85	-0.0848	4.56	5.79	5.86	3.8	5.51
CCTTACGGATCACGAGGTTATAGCACGACGAGCG	0.639	1.1	0.818	1.11	0.481	1.48	1.06	0.294	0.0325	0.104
